Test [1] can be described thus: compounds binding Alexa647 anti-His antibody – biochemical, small-molecule microarray, 635 nm fluorescence, artefact control for SMM control protein annotation, primary screen (AID 1128).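 Further: score merges feature fluorescence with signal-to-noise for each printed compound spot.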 To be noted: higher = more signal.
The test system of test [2] is Human papillomavirus type 1a E7 protein (residues 1-88). As to the kind of experiment: HPV1a E7 small-molecule binders, primary screen, biochemical, small-molecule microarray, residues 1-88, 635 nm (AID 1129). As to conditions: small-molecule microarray binding, fluorescence 635 nm; higher = more signal.
The target in test [3] is Focal adhesion kinase 1 (Homo sapiens) (UniProt Q05397). Kind of test: PTK2 protein binding on printed compound slides – biochemical, small-molecule microarray, 635/667 nm fluorescence, BSA, DTT, primary screen (AID 1130).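 Further: composite of spot emission at 667 nm and signal to noise over triplicate slides.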 As to conditions: 635 nm fluorescence, higher = more signal.
The test system of test [4] is Fibrinogen (Alexa647-labelled). Kind of test: Alexa647-fibrinogen binding to printed small molecules – biochemical, small-molecule microarray, 635/667 nm fluorescence, artefact control for SMM control-protein annotation, profiling panel (AID 1131).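 Further: z-score merges 667 nm fluorescence with per-spot signal-to-noise over triplicate slides.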 As to conditions: fibrinogen-A647 binding fluorescence, higher = more signal.
The target in test [5] is Follistatin (Homo sapiens) (UniProt P19883). As to the kind of experiment: FST protein binding to printed compounds – biochemical, small-molecule microarray, 635/667 nm fluorescence, primary screen (AID 1132). To be noted: 635 nm fluorescence, higher = more signal.
Test [6] has as its target Fibroblast growth factor 2 (Homo sapiens) (UniProt P09038). As to the kind of experiment: basic fibroblast growth factor binding to printed compounds – biochemical, small-molecule microarray, 635/667 nm fluorescence, primary screen (AID 1133). As to conditions: FGF2, fluorescence 635/667, higher = more signal.
A short description of test [7]: JC-1 mitochondrial potential readout, lung cancer cells – cell-based, A549, JC-1 fluorescence, basal, 24 h, 100 nL, profiling panel (AID 1138).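 Further: A549 lung adenocarcinoma cells under basal conditions with no added stimulus; test concentration not given here.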 To be noted: higher = more signal.
A further test concerns Lefty1. As to the kind of experiment: Lefty1 protein binding to printed compounds – biochemical, small-molecule microarray, 635/667 nm fluorescence, primary screen (AID 1139). As to conditions: fluorescence 635/667, higher = more signal.
Test [8] has as its system wheat germ agglutinin (Triticum aestivum), Alexa647-labelled. Kind of test: Alexa647-WGA lectin binding to printed small molecules – biochemical, small-molecule microarray, 635/667 nm fluorescence, artefact control for SMM control-protein annotation, profiling panel (AID 1140).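 Further: score merges 667 nm feature emission with signal to noise over triplicate slides.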 As to conditions: WGA-A647 binding, 635 nm fluorescence, higher = more signal.
For test [9], the target named is Luciferin 4-monooxygenase (Photinus pyralis) (UniProt P08659). Kind of test: inhibition of purified Photinus pyralis luciferase – biochemical, luminescence, purified enzyme, 2006 set, primary screen (AID 1141).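 Further: cell-free assay with purified firefly luciferase at 100 ng per well in PBS; test concentration not given here.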 To be noted: purified firefly luciferase, SteadyGlo luminescence, 30 min; higher = more signal, called active from +8 up or from −8 down.
Test [10] concerns Wnt5a (protein binding on small-molecule microarray). Kind of test: small molecules binding Wnt5a protein – biophysical, small-molecule microarray, 635/667 nm fluorescence, primary screen (AID 1142).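 Further: fluorescence read at 667 nm with signal to noise per printed feature.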 To be noted: 635 nm fluorescence, higher = more signal.
A short description of test [11]: ATP-based viability of Huh7 replicon cells – cell-based, CellTiter-Glo luminescence, basal, 48 h, cytotoxicity control for HCV replication inhibitor project, primary screen (AID 1143).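 Further: Huh7 hepatoma cells carrying a hepatitis C replication reporter with no stimulus; test concentration not given here.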 As to conditions: higher = more signal, called active from +8 up or from −8 down.
A short description of test [12]: Pseudomonas biofilm growth suppression – PAO1 strain, BacTiter-Glo luminescence, LB-PBS, primary screen (AID 1144). To be noted: P. aeruginosa PAO1 biofilm, 12 h, higher = more signal.
Test [13] is described as follows: basal CRE-LacZ reporter activity in PC12 – cell-based, unstimulated, primary screen (AID 1145). As to conditions: no forskolin, luminescence, 4.5 h, higher = more signal, called active from +8 up or from −8 down.
Test [14] can be described thus: forskolin-driven CRE-LacZ activity in PC12 – cell-based, CRE-LacZ reporter, forskolin-stimulated, primary screen (AID 1146).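 Further: PC12 cells with 6xCRE LacZ reporter stimulated by forskolin 10 µM; beta-galactosidase reporter signal reflecting CREB driven transcription.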 To be noted: luminescence, 4.5 h, higher = more signal, called active from +8 up or from −8 down.
Test [15] deals with Streptavidin (Streptomyces avidinii) (UniProt P22629). As to the kind of experiment: compounds binding control protein streptavidin – biophysical, small-molecule microarray, 635/667 nm fluorescence, artefact control for SMM compound annotation, primary screen (AID 1147).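 Further: signal reflects streptavidin binding to arrayed compounds as a control protein.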 As to conditions: higher = more signal.
Test [16] in a line: probe aInhba binding on compound microarray – biochemical, small-molecule microarray, 635/667 nm fluorescence, primary screen (AID 1148).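 Further: score merges 667nm spot fluorescence with signal-to-noise for antibody binding to printed compounds.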 To be noted: higher = more signal.
Test [17] concerns the target Torsin-1A (Homo sapiens) (UniProt O14656). As to the kind of experiment: TOR1A wild-type binding on microarray – cell lysate, small-molecule microarray, lysate, 635/667 nm, primary screen (AID 1149). As to conditions: COS7 hTOR1A-WT lysate, 635 nm fluorescence, higher = more signal.
For test [18] the target is unchanged. As to the kind of experiment: torsin A mutant lysate binding on microarrays – cell lysate, small-molecule microarray, COS7 lysate, 635/667 nm fluorescence, primary screen (AID 1150).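 Further: score pools 667 nm emission and signal to noise measuring lysate protein binding.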 As to conditions: COS7 hTOR1A mutant lysate, 635 nm fluorescence, higher = more signal.
The subject of test [19] is Sonic hedgehog protein (Shh). As to the kind of experiment: Sonic hedgehog microarray binding compounds – biochemical, small-molecule microarray, 635/667 nm fluorescence, primary screen (AID 1151).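 Further: Shh protein binding to compounds spotted on small-molecule microarray slides; score combines spot fluorescence intensity with signal-to-noise across triplicate slides.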 To be noted: 635 nm fluorescence, higher = more signal.

This passage reports composite z-score and z-score results from PubChem BioAssay.

Each structure is given as a SMILES string. Activity calls are given as the source filed them. Unless noted, how the calls were made is not given here.

Sequence of Fibroblast growth factor 2 (Homo sapiens) (P09038 whole entry, looked up): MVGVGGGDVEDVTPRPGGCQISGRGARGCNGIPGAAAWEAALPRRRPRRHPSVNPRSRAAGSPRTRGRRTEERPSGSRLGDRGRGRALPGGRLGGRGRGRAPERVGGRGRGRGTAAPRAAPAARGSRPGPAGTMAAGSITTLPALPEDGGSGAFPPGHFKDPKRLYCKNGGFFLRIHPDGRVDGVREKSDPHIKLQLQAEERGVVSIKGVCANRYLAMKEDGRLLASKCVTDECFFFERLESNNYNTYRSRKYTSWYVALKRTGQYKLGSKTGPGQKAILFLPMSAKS
Sequence of Luciferin 4-monooxygenase (Photinus pyralis) (P08659 whole entry, looked up): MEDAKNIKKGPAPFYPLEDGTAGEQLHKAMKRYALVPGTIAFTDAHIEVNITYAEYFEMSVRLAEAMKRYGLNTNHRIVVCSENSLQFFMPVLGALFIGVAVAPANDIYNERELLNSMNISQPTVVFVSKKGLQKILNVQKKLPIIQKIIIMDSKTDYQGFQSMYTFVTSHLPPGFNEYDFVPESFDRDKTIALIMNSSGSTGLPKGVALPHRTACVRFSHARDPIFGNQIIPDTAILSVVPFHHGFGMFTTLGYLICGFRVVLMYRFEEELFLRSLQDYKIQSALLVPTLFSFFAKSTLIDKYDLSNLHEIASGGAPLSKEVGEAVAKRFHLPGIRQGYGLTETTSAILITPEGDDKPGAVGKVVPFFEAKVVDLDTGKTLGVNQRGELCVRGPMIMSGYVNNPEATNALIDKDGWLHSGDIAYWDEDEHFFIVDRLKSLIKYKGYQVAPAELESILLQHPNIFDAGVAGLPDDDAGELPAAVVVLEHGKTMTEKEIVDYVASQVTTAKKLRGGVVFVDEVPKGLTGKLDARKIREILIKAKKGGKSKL
Sequence of Streptavidin (Streptomyces avidinii) (P22629 whole entry, looked up): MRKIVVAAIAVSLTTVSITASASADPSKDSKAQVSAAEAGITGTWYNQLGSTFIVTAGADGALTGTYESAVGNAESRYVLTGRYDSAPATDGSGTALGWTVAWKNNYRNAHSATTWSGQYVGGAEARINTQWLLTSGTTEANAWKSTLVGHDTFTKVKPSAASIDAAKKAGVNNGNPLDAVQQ
Sequence of Torsin-1A (Homo sapiens) (O14656 whole entry, looked up): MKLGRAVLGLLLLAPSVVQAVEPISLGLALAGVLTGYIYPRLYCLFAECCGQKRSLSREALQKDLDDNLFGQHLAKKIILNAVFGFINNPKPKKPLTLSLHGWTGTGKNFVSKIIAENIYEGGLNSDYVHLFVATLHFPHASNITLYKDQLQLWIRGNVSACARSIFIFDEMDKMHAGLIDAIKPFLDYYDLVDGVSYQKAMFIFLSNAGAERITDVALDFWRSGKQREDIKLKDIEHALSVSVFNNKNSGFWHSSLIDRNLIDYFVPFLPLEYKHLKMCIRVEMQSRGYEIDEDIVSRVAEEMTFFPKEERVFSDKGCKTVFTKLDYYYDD
Sequence of Focal adhesion kinase 1 (Homo sapiens) (Q05397 whole entry, looked up): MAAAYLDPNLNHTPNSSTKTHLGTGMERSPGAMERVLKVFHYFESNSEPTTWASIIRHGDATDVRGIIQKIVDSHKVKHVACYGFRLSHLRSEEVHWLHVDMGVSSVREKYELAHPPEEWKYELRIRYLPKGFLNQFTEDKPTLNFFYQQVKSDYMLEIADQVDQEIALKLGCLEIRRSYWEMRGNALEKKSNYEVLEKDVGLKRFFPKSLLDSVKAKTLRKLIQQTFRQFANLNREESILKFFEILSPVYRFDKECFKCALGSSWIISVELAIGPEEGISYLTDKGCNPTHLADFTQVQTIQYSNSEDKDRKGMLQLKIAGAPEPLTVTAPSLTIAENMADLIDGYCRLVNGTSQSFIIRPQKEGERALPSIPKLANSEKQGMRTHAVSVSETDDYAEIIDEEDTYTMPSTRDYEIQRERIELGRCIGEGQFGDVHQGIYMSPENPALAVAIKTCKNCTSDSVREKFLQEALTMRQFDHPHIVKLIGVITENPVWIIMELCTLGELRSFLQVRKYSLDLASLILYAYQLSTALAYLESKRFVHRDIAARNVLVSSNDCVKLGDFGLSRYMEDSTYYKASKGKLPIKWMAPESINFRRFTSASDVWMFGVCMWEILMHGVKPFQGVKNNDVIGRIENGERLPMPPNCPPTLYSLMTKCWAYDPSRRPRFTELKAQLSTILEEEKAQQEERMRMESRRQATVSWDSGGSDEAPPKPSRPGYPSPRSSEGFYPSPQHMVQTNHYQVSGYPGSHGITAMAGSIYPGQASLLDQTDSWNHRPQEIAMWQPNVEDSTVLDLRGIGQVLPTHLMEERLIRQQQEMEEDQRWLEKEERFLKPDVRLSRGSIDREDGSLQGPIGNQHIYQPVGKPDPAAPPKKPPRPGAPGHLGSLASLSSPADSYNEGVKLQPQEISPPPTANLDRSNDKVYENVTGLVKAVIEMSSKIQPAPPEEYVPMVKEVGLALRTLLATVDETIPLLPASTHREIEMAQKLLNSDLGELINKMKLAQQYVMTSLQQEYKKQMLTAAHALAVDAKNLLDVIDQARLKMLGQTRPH
Sequence of Follistatin (Homo sapiens) (P19883 whole entry, looked up): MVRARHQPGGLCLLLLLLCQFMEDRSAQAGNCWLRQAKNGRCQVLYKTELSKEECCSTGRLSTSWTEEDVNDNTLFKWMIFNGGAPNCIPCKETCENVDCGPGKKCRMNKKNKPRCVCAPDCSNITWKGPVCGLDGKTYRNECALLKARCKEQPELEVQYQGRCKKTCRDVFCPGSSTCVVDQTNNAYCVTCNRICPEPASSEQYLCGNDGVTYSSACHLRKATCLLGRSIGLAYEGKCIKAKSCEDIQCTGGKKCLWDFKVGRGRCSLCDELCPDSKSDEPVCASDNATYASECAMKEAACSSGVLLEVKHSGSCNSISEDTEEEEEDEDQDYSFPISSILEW

Take `C=C(COC)/C(=C/C[C@@H](OC(C)=O)c1cccc(OCCO)c1)c1cnc2ccccc2c1`: the composite z-score in test [1] is 0.309; in test [2] it was 0.75; in test [3] it was -0.012; in [4] it was -0.657; in [5] it was 1.42; in test [6], 1.2. The composite z-score with Lefty1 is 1.24; in test [8] it was 1.04; in [10], 0.603; in test [15], 0.897; in [16], -0.0131; in the test with Torsin-1A (Homo sapiens) [17], 0.14. The composite z-score was 0.499 in the test with Torsin-1A (Homo sapiens) [18] and 1.83 in [19]. Moreover, the z-score in test [7] is 0.031; in test [9], -1.11 (inactive); in test [11] it was -2.14 (inactive); in test [12], 0.0432 (inactive); in test [13], 2.53 (inactive); in test [14], -0.444 (inactive).
In the case of `COc1ccc([Si](C)(C)[C@H]2[C@H](CC(=O)N(CCO)Cc3ccccc3)O[C@@]3(C(=O)N(c4ccccc4)c4ccccc43)[C@@H]2C)cc1`, the composite z-score in test [1] stood at 1.2; in [2], 1.11; in test [3], 0.207; in [4], 0.743; in [5], 1.1; in test [6], 0.679. Also, the composite z-score in the test on Lefty1 is 0.83; in test [8] it was 0.135; in test [10] it was 0.318; in [15], 0.862; in test [16], -0.0986; with Torsin-1A (Homo sapiens) [17], 0.0895. Besides, the results for the composite z-score (with Torsin-1A (Homo sapiens) [18]; in [19]) were -0.364 and 1.2, respectively. Further, the z-score in test [7] was -0.23; in test [9] it was -0.429 (inactive); in [11] it was -7.96 (inactive); in test [12], -0.164 (inactive); in test [13], 16.4 (active); in test [14] it was -3.89 (inactive).
As for `CO[C@H]1O[C@H](CO)[C@@H](OC(=O)Nc2cccc(F)c2)[C@H](OC(=O)Nc2ccc3c(c2)OCO3)[C@@H]1OC(=O)Nc1ccc2c(c1)OCO2`, the composite z-score in [1] was determined as 2.61; in test [2] it was 1.29; in test [3] it was 0.243; in [4], 0.973; in [5], 1.25; in [6], 0.217. Further, the composite z-score in the test on Lefty1 is 0.278; in test [8], 0.654; in test [10], 0.22; in test [15] it was 0.438; in test [16] it was 0.0471; with Torsin-1A (Homo sapiens) [17] it was 1.17. Besides, the values for the composite z-score (in the test with Torsin-1A (Homo sapiens) [18]; in test [19]) were 1.21 and 0.519, respectively. For the same molecule, the z-score in test [7] was -0.307; in test [9], -4.46 (inactive); in [11] it was -3.26 (inactive); in [12], 0.221 (inactive); in test [13], -0.207 (inactive); in test [14], -0.41 (inactive).
For the molecule `Cc1ccc(S[C@]2(C(=O)NC(C)C)CC(=O)N(Cc3ccccc3)[C@@H]2c2ccc(CO)cc2)cc1`, the composite z-score in test [1] was 0.0893; in test [2], -0.161; in test [3], 0.274; in test [4] it was -1.36; in test [5], -1.15; in [6], -1.36. The composite z-score is -1.06 in the test with Lefty1; 0.704 in test [8]; -0.394 in [10]; -0.375 in test [15]; -0.143 in [16]; -1.65 with Torsin-1A (Homo sapiens) [17]. The composite z-score with Torsin-1A (Homo sapiens) [18] is -1.5; in test [19] it was -0.501. The z-score in test [7] was 0.649; in [9], 0.262 (inactive); in test [11] it was -2.19 (inactive); in test [12] it was -1.55 (inactive); in test [13] it was -0.295 (inactive); in test [14], 0.12 (inactive).
As for `COC(=O)[C@@]1(Cc2ccccc2)[C@H]2c3cc(C(=O)N(C)C)n(Cc4ccc(Cl)c(C(F)(F)F)c4)c3C[C@H]2CN1C(=O)c1ccccc1`, the composite z-score in test [1] was 1.17; in test [2], 1.16; in test [3] it was -0.104; in test [4], 0.93; in [5], 1.22; in test [6] it was 0.33. Besides, the composite z-score was 1.33 with Lefty1; 0.674 in test [8]; 0.498 in [10]; 1.56 in test [15]; 0.63 in test [16]; -0.172 with Torsin-1A (Homo sapiens) [17]. Moreover, the composite z-score with Torsin-1A (Homo sapiens) [18] amounted to 0.0947; in [19] it was 1.31. In addition, the z-score is 0.32 in [7]; 1.52 (inactive) in test [9]; -3.79 (inactive) in [11]; 0.821 (inactive) in test [12]; 0.583 (inactive) in [13]; -0.244 (inactive) in test [14].
